Sampled rows, rich in hits. Any-hit rate of the full collection: about 21%.
Gal4-VP16 FLuc = VP16 counterscreen qHTS for inhibitors of ROR gamma transcriptional activity | Drosophila S2 Gal4-VP16 UAS-luciferase, luminescence, 20 h | 3.5% of 310,000 active | Potency, µM (series often up to 53.6 µM), without a hit: at the top dose activity, negative = inhibition, most hits filed as inhibitors | AID 2546, 2010;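 further: Gal4-VP16 expression switched on by copper sulfate through the metallothionein promoter; potency means the concentration at half of the fitted maximal effect; nearly all actives have a fitted effect of over 50% in size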
IL-1B inflam inh = qHTS for Inhibitors of Inflammasome Signaling: IL-1-beta AlphaLISA Primary Screen; THP-1 LPS/ATP IL-1B secretion, AlphaLISA, 16 h; stronger effect = lower value; activity change, % at 57.5 µM; AID 743279, 2014; 4.7% of 360,000 active; in the data active means activity change below about -50%; inconclusive means mostly about -30% to -49%
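THP-1 cells pretreated 1 hr with compounds (up to 57.5 uM final), then stimulated with LPS (250 ng/mL final) plus ATP (1.25 mM final); secreted IL-1B measured by AlphaLISA after 16 hr, decreased signal indicating inhibition.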
DT40 TDP1 no CPT = qHTS for Inhibitors of human tyrosyl-DNA phosphodiesterase 1 (TDP1): qHTS in cells in absence of CPT; DT40 Tdp1-/- hTDP1 cells, no CPT, ATP luminescence, 48 h; Potency, µM (highest dose often 46.2 µM), for inactives: top-dose activity change, negative = growth inhibition, hits mostly inhibitors; 15% of 420,000 active; AID 686978, 2013; further: potency means the concentration at half of the fitted maximal effect; nearly all actives have a fitted effect of over 55% in size
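Chicken DT40 Tdp1-/- cells stably complemented with human TDP1 were seeded at 400 cells/well with DMSO in place of 20 nM camptothecin. After compound pinning, cells grew at least 48 hr at 37 °C; viability read by CellTiter-Glo luminescence.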
ELG1 repair inh = qHTS screen for small molecules that inhibit ELG1-dependent DNA repair in human embryonic kidney (HEK293T) cells expressing luciferase-tagged ELG1 | HEK293T ELG1-luciferase reporter, luminescence, 16 h; DNA damage induced by 5-fluorouridine | Potency, µM (series often up to 46.1 µM), for the others: top-dose activity change, negative = inhibition, usual class: inhibitors | 2.3% of 330,000 active; further: potency means the concentration at half of the fitted maximal effect; nearly all actives have a fitted effect of over 55% in size
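Luminescence from the luciferase reporter, measured 30 min after ONE-Glo reagent at room temperature, was the read-out. Beforehand, 2,000 cells per well were exposed for 16 hr at 37 °C to 5-fluorouridine together with compound or vehicle.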
RORg inh = qHTS for inhibitors of ROR gamma transcriptional activity. AID 2551, 2010. 5.4% of 310,000 active. Potency, µM (top dose mostly 53.6 µM), for inactives: at the top dose activity change, negative = inhibition, usual class: inhibitors. Nuclear receptor ROR-gamma (Mus musculus), P51450. Drosophila S2 Gal4-RORgamma UAS-luciferase reporter, 20 h; further: potency means the concentration at half of the fitted maximal effect; nearly all actives have a fitted effect of over 60% in size
Target sequence (P51450 whole entry, looked up, the tested form may be a part): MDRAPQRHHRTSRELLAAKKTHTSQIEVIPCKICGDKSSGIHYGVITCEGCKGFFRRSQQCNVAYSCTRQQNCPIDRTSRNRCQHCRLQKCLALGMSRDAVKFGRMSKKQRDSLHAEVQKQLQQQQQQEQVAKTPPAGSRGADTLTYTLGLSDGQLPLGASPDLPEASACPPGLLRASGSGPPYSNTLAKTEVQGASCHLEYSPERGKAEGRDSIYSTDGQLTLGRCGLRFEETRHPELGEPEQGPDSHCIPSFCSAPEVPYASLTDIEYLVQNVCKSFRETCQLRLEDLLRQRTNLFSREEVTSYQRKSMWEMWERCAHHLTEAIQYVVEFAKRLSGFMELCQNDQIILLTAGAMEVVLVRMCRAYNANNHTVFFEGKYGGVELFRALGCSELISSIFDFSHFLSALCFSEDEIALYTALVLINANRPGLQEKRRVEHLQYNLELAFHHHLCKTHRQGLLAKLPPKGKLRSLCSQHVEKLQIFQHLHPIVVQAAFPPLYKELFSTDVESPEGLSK
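Read-out: Photinus luciferase luminescence; inhibitors lower reporter signal. Insect Schneider cells with Gal4-ROR gamma fusion under metallothionein promoter, UAS reporter; 700 uM final copper sulfate induction, 20 hr, ambient temperature.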
DT40 TDP1 CPT = qHTS for Inhibitors of human tyrosyl-DNA phosphodiesterase 1 (TDP1): qHTS in cells in presence of CPT | chicken DT40 Tdp1-/-;hTDP1 cells + 20 nM CPT, ATP luminescence, 48 h | AID 686979, 2013 | Potency, µM (highest dose often 46.2 µM), without a hit: at the highest dose activity change, negative = growth inhibition, usual class: inhibitors | 12% of 420,000 active; further: potency means the concentration at half of the fitted maximal effect; nearly all actives have a fitted effect of over 55% in size
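Chicken DT40 Tdp1-/- cells stably complemented with human TDP1 were seeded at 400 cells/well in medium containing 20 nM camptothecin, exposed to pin-transferred compounds, and grown at 37 °C for at least 48 hr. Viability was read as ATP luminescence.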
* marks the source's active call; other numbers are inactive results; i = inactive; ? = inconclusive; · = not tested or not shown; [ ] = another dose, or the depositor's remark. Unless noted, the call rests on the fitted dose curve; in most records, active means well fitted curve in the direction sought with a large enough effect; inconclusive means small, poorly fitted or top-dose-only effect, or another doubt; inactive means no such curve, though single readings can be large; an effect the other way counts as inactive or inconclusive. On the % scale 0 is the no-effect control and ±100 the full control effect.

SMILES	Gal4-VP16 FLuc	IL-1B inflam inh	DT40 TDP1 no CPT	ELG1 repair inh	RORg inh	DT40 TDP1 CPT
Cc1cc(OC(C)C)c2c(-c3ccccc3)cc(=O)oc2c1	-3.8%	43.6	?	-2.2%	5.4%	23.1µM*
Cc1ccc(-c2noc(CCC(=O)Nc3ccc(C)cn3)n2)cc1	-17.6%	43.2	-28.2%	2.3%	-18.0%	-27.7%
Cc1nc2[nH]c(=O)[nH]c(=O)c2[nH]1	-5.7%	·	-20.5%[9.04 µM]	·	-4.4%	11.2%[9.04 µM]
COc1ccc(CN2CC[C@@H]3CN(C(C)=O)[C@H](c4ccccc4Br)C[C@@H]32)cc1	·	-2.8	?	·	·	?
O=C(C1CCN(S(=O)(=O)c2cccs2)CC1)N1CCN(c2ccccc2F)CC1	·	·	?	·	·	-10.5%
Cc1ccc(NC(=O)c2cnc(SCC(=O)N3CCOCC3)n(C)c2=O)cc1	·	·	-22.8%	·	·	-10.9%
CCOc1ccc2nc(N3CCOCC3)nc(C)c2c1	-14.3%[0.365 µM]	-3.3	-21.5%	?	?	-8.3%
O=c1cnc2cnc(Oc3cccc(Cl)c3)nc2n1Cc1ccc(F)cc1	-6.8%	·	23.1µM*	·	10.6%	?
COc1ccccc1CNC(=O)Cn1c(=O)oc2ccccc21	·	·	-19.3%	·	·	-0.6%
Cc1ccc(-c2[nH]ncc2C(=O)c2cccc(F)c2)c(O)c1	-7.4%	-7.4	14.6µM*	?	8.0%	?
CCc1ccc2oc(-c3cccc(N)c3)nc2c1	14.1µM*	-29.4	2.5%	?	10µM*	11.6%
CN(CC(=O)Nc1cccc(F)c1)C(=O)c1cn(-c2ccccc2)nc1-c1cccs1	·	-5.2	13µM*	·	·	?
COCCNC(=S)N(CCc1c(C)[nH]c2ccc(F)cc12)Cc1cccnc1	3.0%	-14.6	2.0%	-28.3%	-38.0%	-23.8%
CC(C)=CCC/C(C)=C/C=N/NC(=O)c1ccccc1[N+](=O)[O-]	11.2µM*	?	?	4.2%	6.31µM*	-2.8%
COC(=O)/C=C/c1cnc[nH]1	-9.6%	12.3	-6.8%	-8.4%	4.7%	?
COc1ccc(NC(=O)c2cc(C)nc3ccccc23)c(OC)c1	0.4%	31.5	-8.1%	2.3%	-13.7%	12.7%
COc1ccc(NC(=O)c2cc3ccccc3oc2=O)cc1	·	9.3	?	·	·	-20.4%
CCn1nc(C)c2c(-c3ccccc3)cc(=O)n(C(C)C(=O)NCc3ccc(C)cc3)c21 (stereo unspecified)	·	·	?	·	·	18.4µM*
CCCn1c(SCC(=O)N2CCc3ccccc32)nnc1-c1ccco1	-18.7%	-5.9	-28.9%	-8.6%	9.2%	?
O=S(=O)(c1cc(C(F)(F)F)ccc1Cl)N1CCN(c2ncnc3ccccc23)CC1	·	-16.0	2.06µM*	?	·	2.06µM*
COc1ccccc1/C=C/C1(C(=O)NC2CCCC2)CC(=O)N1c1ccc(C)cc1 (stereo unspecified)	-2.2%	-11.8	23.1µM*	-20.6%	?	?

Assay outcomes deposited in PubChem by National Center for Advancing Translational Sciences (NCATS).
